Screening data from PubChem.
BJeLR viability – MLPCN primary cell-based screen for lethality selective to Ras in HRASV12 cells | BJeLR (HRASV12) viability, CellTiter-Glo ATP luminescence, 48 h | inhibition, % (concentration not given with the values) | 300,000 compounds, 0.17% hits | AID 1554, 2009; in the data active means inhibition above about 50%; inconclusive means no clear call, values can overlap the other calls
Autofluor counter – flagged as autofluorescent in microsphere protease counterscreen | compound autofluorescence counterscreen, microsphere flow cytometry; active compounds read high | 360,000 compounds, 3.1% hits | AID 624483 | fluorescence intensity (concentration not given with the values); in the data active means fluorescence intensity above about 16000; inconclusive means no clear call, values can overlap the other calls
BoNT-F LC inh – BoNT/F light chain protease inhibitors, primary screen, biochemical, flow cytometry, MLPCN library; Botulinum neurotoxin type F light chain protease (Clostridium botulinum); Multiplex microsphere protease cleavage assay; inhibition, % at 10 µM; 360,000 compounds, 0.22% hits; in the data active means inhibition above about 35%, passing the limit was not always enough; inconclusive means no clear call, values can overlap the other calls; further: plate controls were buffer without enzyme for full effect and enzyme alone for no effect
Anthrax LF prot – Bacillus anthracis LF protease inhibitors, primary screen, biochemical, multiplex microsphere, MLPCN library. multiplex microsphere protease cleavage assay. Lethal factor (Bacillus anthracis), P15917. 360,000 compounds, 0.12% hits. inhibition, % at 10 µM. AID 588501, 2011; further: plate controls were buffer without enzyme for full effect and enzyme alone for no effect
Target sequence (P15917 whole entry, looked up): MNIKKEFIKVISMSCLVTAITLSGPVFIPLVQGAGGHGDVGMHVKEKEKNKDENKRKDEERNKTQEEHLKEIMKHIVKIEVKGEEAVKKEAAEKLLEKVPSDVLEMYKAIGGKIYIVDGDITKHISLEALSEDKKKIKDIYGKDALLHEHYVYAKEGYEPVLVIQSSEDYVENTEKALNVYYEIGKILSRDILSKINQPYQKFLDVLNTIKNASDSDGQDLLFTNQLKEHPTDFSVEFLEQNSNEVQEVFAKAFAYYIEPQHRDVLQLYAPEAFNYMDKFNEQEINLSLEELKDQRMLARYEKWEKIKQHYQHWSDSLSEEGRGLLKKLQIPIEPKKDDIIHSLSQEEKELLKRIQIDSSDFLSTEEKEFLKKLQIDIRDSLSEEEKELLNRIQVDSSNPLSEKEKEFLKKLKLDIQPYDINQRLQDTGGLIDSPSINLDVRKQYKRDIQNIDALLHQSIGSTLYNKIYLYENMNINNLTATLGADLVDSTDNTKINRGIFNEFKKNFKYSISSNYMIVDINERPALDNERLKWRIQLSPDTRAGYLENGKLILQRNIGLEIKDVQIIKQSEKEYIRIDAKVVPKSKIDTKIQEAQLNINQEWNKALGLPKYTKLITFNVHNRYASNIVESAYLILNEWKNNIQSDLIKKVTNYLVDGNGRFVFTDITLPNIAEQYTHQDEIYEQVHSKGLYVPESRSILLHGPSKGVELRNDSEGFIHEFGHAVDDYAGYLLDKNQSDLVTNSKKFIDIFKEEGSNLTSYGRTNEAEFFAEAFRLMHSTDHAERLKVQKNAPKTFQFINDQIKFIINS
SARS 3CLpro inh – SARS-CoV 3CLpro protease inhibitors, primary screen, biochemical, quenched FRET; Replicase polyprotein 1ab (Severe acute respiratory syndrome coronavirus), P0C6X7; recombinant SARS-CoV 3CLpro, quenched FRET peptide cleavage; 290,000 compounds, 0.14% hits; AID 1706, 2009; inhibition, % at 6 µM; in the data active means inhibition above about 12%
BoNT-A LC inh2 – BoNT/A light chain protease inhibitors, primary screen, biochemical, flow cytometry, MLPCN library; inhibition, % at 10 µM; AID 588499, 2011; 360,000 compounds, 0.17% hits; multiplex microsphere protease substrate cleavage; Botulinum neurotoxin type A light chain protease (Clostridium botulinum A str. ATCC 3502); further: plate controls were buffer without enzyme for full effect and enzyme alone for no effect
* = called active by the depositor; ? = inconclusive; · = no result shown; ! = not confirmed by another sample. This is a sample that favours compounds with a hit; in the whole collection about 3.6% have one here. Unless noted, no stated cut-off is given here; in the data, active means inhibition above about 30%; inconclusive means no clear call, values can overlap the other calls; inactive means below that.

SMILES	BJeLR viability	Autofluor counter	BoNT-F LC inh	Anthrax LF prot	SARS 3CLpro inh	BoNT-A LC inh2
Cc1c2c(nc3c(C(=O)NC4CCCC4)cnn13)CCCC2	0	16888*	-4	-5	-2	-2
Cc1cccc(OCC(=O)NS(=O)(=O)c2ccc(Br)cc2)c1	-1	4315	6	-2	0	-1
COc1ccc(CNC(=O)CN(Cc2ccc(Cl)cc2)S(=O)(=O)c2ccccc2)cc1	19	24986*	-6	-1	-1	-4
O=C(Nc1ccc2ccccc2c1)c1cn(-c2ccccc2)nc1-c1cccs1	0	16591*	-7	-3	4	0
Cc1cc2c(ncn2Cc2ccccc2)c([N+](=O)[O-])c1C	-16	22108*	2	-5	-1	0
CN1OC[C@@H]2CN(S(=O)(=O)c3cccc(C(F)(F)F)c3)[C@H](c3ccc(-c4cccnc4)cc3)C[C@@H]21	·	3675	0	5	·	0
COc1cccc(C(=O)NC2CCNCC2)c1	-8	·	·	·	-3	·
N#Cc1ccccc1OCC(=O)NCc1ccccc1CN1CCCC1	·	3318	-9	-2	·	-1
CCOC(=O)c1ccc(N=C(c2ccccc2)c2c(O)n(C)c(=O)n(C)c2=O)cc1	4	3761	?	31*	-3	-3
COc1ccc(S(=O)(=O)N(CCc2ccccc2)CC(=O)NC(C)C)cc1	6	22967*	-1	-1	-1	0
O=C(CN(Cc1ccco1)C(=O)c1cc(=O)[nH]c2ccccc12)Nc1ccccc1C(F)(F)F	-14	16502*	0	-4	2	0
Cc1cc(/C=C2/C(=O)N(C)C(=S)N2C)ccc1N1CCCC1	0	15497	30	22	-1	36*
CC(C)(NC(=O)c1ccccc1)c1nc2ccccc2s1	-5	3908	-3	5	·	0
COC(=O)C1=C(C)N(Cc2ccccc2)C(=NCCN2CCOCC2)N[C@H]1CCc1ccccc1	·	4169	8	-4	·	1
CCc1nc2ccc(C(=O)Nc3cccc(OC)c3)cn2c1N(CC)Cc1cccc(Br)c1	·	3916	1	-4	·	0
Cc1ccc(-c2csc(NC(=O)c3cccc([N+](=O)[O-])c3C(=O)O)n2)cc1	-1	4496	-1	0	10	0
COc1ccc(-c2nc3ccccn3c2Cl)cc1	14	3253	1	2	-3	-1
Cc1ccc(C(=O)C(OC(=O)CNC(=O)c2ccc(Cl)cc2)c2ccccc2)cc1 (stereo not given)	11	21549*	5	0	0	?
Cc1ccc(C2CC(=O)Nc3cc4c(cc32)OCO4)o1 (stereo not given)	-1	23026*	2	-3	-7	1
CCNc1nc(N2CCCCC2)nc(-n2nnc(C(=O)OCC)c2C)n1	3	23587*	-4	-4	3	?
COc1ccc(NC(=O)c2ccc(-c3c(C)noc3C)c3ccoc23)cc1	·	3855	-8	-9	·	-1
O=C(CSc1ccc(Cl)cc1)NCc1ccco1	4	4326	-1	-2	-3	0
CCc1ccc(NC(=O)[C@H](Cc2ccccc2)NC(=O)C2CCN(C(=O)[C@@H](N)CC(C)C)CC2)cc1	0	3960	-9	-6	0	0
CSc1cccc(NC(=O)CC2Oc3ccccc3NC2=O)c1 (stereo not given)	-5	3449	11	-5	0	1
CN1CCS/C1=C/C=C1/SC(=S)N(Cc2ccccc2)C1=O	-8	4757	-4	12	-1	29
SMILES	BJeLR viability	Autofluor counter	BoNT-F LC inh	Anthrax LF prot	SARS 3CLpro inh	BoNT-A LC inh2
O=C(c1ccco1)N1CCCN(C(=O)c2ccco2)CC1	7	23373*	1	0	2	-1
CCOC(=O)C1=C(N)Oc2cc(C)oc(=O)c2C12C(=O)N1c3c(cccc32)C(C)=CC1(C)C (stereo not given)	8	21518*	2	-8	0	3
CN(C)C(=O)c1cn(-c2ccccc2)nc1-c1cccs1	5	23620*	0	-3	1	?
CCn1c(CNC(=O)c2cccs2)nnc1SCC(=O)NCCc1ccccc1	-22	24231*	1	-2	-3	?
COc1ccc(C2C(=O)N(CCc3ccccc3)CC(=O)N2C2CCCCC2)cc1 (stereo not given)	-7	25113*	-6	-4	3	-3
Cc1cc(C)n(CC(O)Cn2cnc3c2c(=O)n(C)c(=O)n3C)n1 (stereo not given)	-4	22564*	-5	-4	-8	-1
Oc1c(Cl)cc(CN2CCOCC2)c2cccnc12	·	8861	1	4	·	3
CCCCn1c(O)c(C(C)=NCc2cccnc2)c(=O)[nH]c1=O	2	·	·	·	4	·
COc1ccccc1C(=O)NC(CCSC)C(=O)NCC(c1cccs1)N(C)C (stereo not given)	1	6332	2	-2	·	2
CCCCc1nnc(NC(=O)C(C)Sc2nc(N)cc(=O)[nH]2)s1 (stereo not given)	3	21210*	6	4	-6	5
Cc1ccc(NS(=O)(=O)c2ccc(CCC(=O)NC3CC3)cc2)cc1	-2	23092*	2	-2	0	1
COC(=O)COc1ccc(S(=O)(=O)NCCC2=CCCCC2)cc1C	12	22566*	-9	-1	1	-7
CN1CCN(c2ccc([N+](=O)[O-])cc2C(=O)c2ccc(Br)cc2)CC1	-3	23704*	-3	-6	1	-2
Cc1ccc(C(=O)NNC(=O)CSc2nnc(-c3ccncc3)n2-c2ccc(C)cc2)cc1	-10	20719*	2	-7	5	2
N/C(=N\OC(=O)CCCc1ccccc1)c1ccccc1Cl	11	6265	-6	0	-7	-4
COc1cccc(-c2cnc3c(NC=O)cc(-c4ccncc4)cn23)c1	·	3794	1	-4	·	0
CCc1sc(NS(C)(=O)=O)nc1-c1ccccc1	3	23262*	-3	-4	2	-1
Cc1ccc(CSc2ncn(-c3ccccc3)n2)cc1	3	24543*	-8	-5	0	?
COc1ccc(-c2cn3nc(SCC(=O)NCC4CCCO4)ccc3n2)cc1 (stereo not given)	0	5670	7	2	3	2
O=C(CN1CCc2ccccc2C1)Nc1ccccc1Cl	-1	3050	?	3	0	-2
Cc1ccc(S(=O)(=O)N2CCN(C(=O)CN3CCc4ccccc4C3)CC2)cc1	-8	21614*	-5	0	8	-2
Cc1nn(Cc2ccc([N+](=O)[O-])cc2)c(=O)n1-c1cccc(Cl)c1	27	3115	-9	3	4	0
